Measurements: PubChem BioAssay AID504834 (National Center for Advancing Translational Sciences (NCATS), 2011)
The campaign covered roughly 320,000 compounds. About 22,000 (6.9%) were called active. Entries that show only a call come without a potency. About 27% were inconclusive and are not listed. Calls come from the whole dose curve; as a rule, active = well fitted inhibition curve with a large enough effect; inconclusive = small, poorly fitted or top-dose-only effect, or another doubt; inactive = no such curve, though single readings can be large or run the other way. The full list was thinned out, with actives kept by preference.

test: Primary qHTS for delayed death inhibitors of the malarial parasite plastid, 96 hour incubation; conditions: P. falciparum luciferase reporter growth; series mostly up to 28.7 µM
From the text: The goal of this screen is to discover new antimalarial compounds that act by inhibiting the development of the apicoplast in the malarial parasite Plasmodium falciparum. The biochemical processes that make this organelle essential for erythrocytic stage parasites are not well understood. However, antibiotics such as azithromycin and tetracycline, which target the apicoplast translational machinery, have a potent antimalarial effect.
We have developed a cell-based assay that measures parasite growth based on the expression of an integrated copy of a firefly luciferase reporter. To detect small molecules that cause this "delayed death" phenotype, erythrocytes infected with the luciferase-expressing parasites were incubated with compounds for either one or two generations, corresponding to 48 and 96 hours, respectively. Compounds that inhibit parasite growth in the second generation, but not the first, should be enriched in antimalarials that target the apicoplast. Growth inhibition is detected by a decrease in luciferase activity.
Assay Provider: David Fidock and Eric Ekland, Columbia University
Keywords: NIH Roadmap, MLPCN, MLI, MLSMR, qHTS, NCGC, qHTS, malaria, luciferase, viability
Four microliters of infected erythrocytes (2% hematocrit, 0.05% parasitemia final concentration) in culture medium were dispensed and the plates incubated for 96 hours at 37 C in 5% CO2. Two microliters of luciferase detection reagent was added and luminescence was detected by a ViewLux (PerkinElmer) reader.
Potency is the fitted concentration of half-maximal effect.

Structure (SMILES) | Potency | activity change, negative = inhibition
Cc1cc(C)n(CCC(=O)N2CCN(S(=O)(=O)c3ccc(C)c(C)c3)CC2)n1 | inactive | 
COC(=O)c1ccccc1NC(=O)C1CCN(C(=O)N2CCOc3ccccc32)CC1 | inactive | 
CCN(C(=O)COc1ccc(C(=O)c2ccccc2)cc1)c1ccccc1 | 11.7 µM (active) | 
Cc1cccc(C(=O)OCC(=O)Nc2ccc(F)cc2)c1 | inactive | 
CCOc1ccc(S(=O)(=O)NCCC(=O)NCC(C)(C)N2CCOCC2)cc1 | inactive | 
c1ccc(CCC2=NCCn3cccc32)cc1 | 14.7 µM (active) | 
COc1cccc(CNC(=O)Cn2c(=O)oc3cc(S(=O)(=O)N4CCCCC4)ccc32)c1 | inactive | 
COC(=O)c1ccccc1NC(=O)CSc1nc2c(c(=O)[nH]1)CCC2 | inactive | 
O=C(NCCNc1ccc([N+](=O)[O-])cc1Cl)c1ccccc1F | inactive | 
O=C(NCCc1ccccc1)C1CCC(Cn2c(=O)c3ccccc3n(Cc3cccnc3)c2=O)CC1 (stereo unspecified) | 6.57 µM (active) | 
Cc1ccc(C(=O)N2CCCC(c3ccccc3)=N2)cc1 | inactive | 
COc1ccc(S(=O)(=O)NC(C)C(=O)N2CCCCCC2)cc1 (stereo unspecified) | inactive | 
Cc1ccc(NC(=O)CSc2nn3c(=O)c(C)nnc3s2)cc1Cl | 9.28 µM (active) | 
COc1ccc(-c2cn3cccnc3n2)cc1 |  | -27.3% [at 5.75 µM] (inactive)
COc1ccc(CCN2CNc3c(c(=O)n(C)c(=O)n3C)C2)cc1OC | 13.1 µM (active) | 
COc1ccc(N2CCN(C3CCCCC3NS(=O)(=O)c3ccccc3)CC2)cc1 (stereo unspecified) | inactive | 
COCCN1CCN(C(=O)c2cc(COc3ccc(F)cc3Cl)on2)CC1 | inactive | 
CCCCN(CC)CCNC(=O)CCNC(=O)Cn1ccc2ccccc2c1=O | inactive | 
COc1ccccc1NC1=NC(c2ccc(Cl)cc2)N=C(N)N1 (stereo unspecified) | 0.928 µM (active) | 
CCCCn1c(N)c(N(CC(C)C)C(=O)c2cccc(S(=O)(=O)N3CC(C)OC(C)C3)c2)c(=O)[nH]c1=O (stereo unspecified) | inactive | 
COc1ccccc1N1CCN(S(=O)(=O)c2ccc3c(c2)NC(=O)CS3)CC1 | 11.7 µM (active) | 
Cn1cnc2c1c(=O)n(Cc1c(Cl)cccc1Cl)c(=O)n2C | inactive | 

Structure (SMILES) | Potency | activity change, negative = inhibition
O=S(=O)(c1ccc(Cl)cc1)c1nc(-c2ccccc2F)oc1NCCN1CCOCC1 | inactive | 
O=C(COC(=O)c1ncc(Cl)c(Cl)c1Cl)NC1CCS(=O)(=O)C1 (stereo unspecified) | inactive | 
CCCOc1cccc(C(=O)Nc2nnn(CCC)n2)c1 | 4.65 µM (active) | 
O=C(NC1CCN(Cc2ccccc2)CC1)c1ccccc1F |  | 202% [at 5.75 µM] (inactive)
COc1ccccc1-c1nnc(SCC(=O)Nc2cc(C)on2)o1 | 13.1 µM (active) | 
Cc1cccc(NC(=O)Nc2ccc3c(c2)OCO3)n1 | inactive | 
COc1ccc(N=Nc2ccc(O)c(P(=O)(c3ccccc3)c3ccccc3)c2)cc1 | inactive | 
O=C1CC(NNc2ccccc2)C(=O)N1c1cccc(Cl)c1 (stereo unspecified) | inactive | 
Cc1ccc(N2CCN(c3ccc([N+](=O)[O-])cn3)CC2)c(C)c1 | inactive | 
CCCc1cc(C(=O)N2CCCC(CO)(CCCc3ccccc3)C2)n(C)n1 (stereo unspecified) | inactive | 
O=C(O)CCCn1cc(NC(=O)COc2cccc(Cl)c2)cn1 | 14.7 µM (active) | 
Cc1noc(C)c1C(=O)N1CCOCC1 | inactive | 
Cc1cc(=O)n2nc(N3CCCC(C(=O)N4CCN(C)CC4)C3)sc2n1 (stereo unspecified) | inactive | 
O=C(C1CC(=O)N(C2CCCC2)C1)N1CCN(c2cccc(C(F)(F)F)c2)CC1 (stereo unspecified) | inactive | 
CCc1ccc(S(=O)(=O)Nc2cc3c(cc2N2CCCCC2)n(C)c(=O)c(=O)n3C)cc1 | inactive | 
COCCCN1C(=O)C(=O)/C(=C(/O)c2ccc(S(=O)(=O)N3CCOCC3)cc2)C1c1ccc(F)cc1 (stereo unspecified) | inactive | 
O=C(/C=C/c1ccc(F)cc1)NC(=S)NNC(=O)c1cccnc1 | inactive | 
O=C(N/N=C/c1ccccn1)c1ccc(S(=O)(=O)N2CCCCCC2)cc1 | inactive | 
O=C(O)c1ccc(NS(=O)(=O)c2ccc3c(c2)C(=O)c2cc(S(=O)(=O)Nc4ccc(C(=O)O)cc4)ccc2-3)cc1 | 0.329 µM (active) | 
CCOC(=O)c1sc(NC(=O)C2CSC3(C)CCC(=O)N23)nc1C (stereo unspecified) | inactive | 
CCOc1ccc(OCC)c(NC(=O)C2CCN(S(=O)(=O)c3c(C)noc3C)CC2)c1 | inactive | 
Cc1ccc(N=C2SCCCN2C(=O)c2cccc(N3C(=O)CCC3=O)c2)cc1Cl | inactive | 

Structure (SMILES) | Potency | activity change, negative = inhibition
Cc1cccc(N2C(=O)c3ccc(C(=O)Nc4cccc(C(=O)O)c4)cc3C2=O)c1 | 13.1 µM (active) | 
COc1cccc(CNS(=O)(=O)c2ccc3c(c2)N(C(C)=O)CCS3)c1 | inactive | 
CCOC(=O)c1oc2ccccc2c1NC(=O)c1cccs1 | inactive | 
CCOC(=O)c1c(-c2ccccc2)oc2cc(Br)c(O)cc12 | inactive | 
Cc1cc(C)nc(N2CCC(C(=O)Nc3ccc4c(c3)OCCO4)CC2)n1 | 9.28 µM (active) | 
Cc1nc2ccccc2cc1C(=O)N/N=C/c1ccc([N+](=O)[O-])cc1 | inactive | 
CCCCn1c(N)c(N(CCOC)C(=O)CSCC(=O)Nc2cccc(C)c2)c(=O)[nH]c1=O | inactive | 
O=C(CSc1ncnc2c1oc1ccccc12)NC1CCCC1 | inactive | 
CC(NC(=O)c1ccccc1SCC(=O)N1CCCC1)c1ccccc1 (stereo unspecified) | inactive | 
CCC(C)NC(=O)CSC1=Nc2ccccc2C2=NC(CCC(=O)NCc3ccco3)C(=O)N12 (stereo unspecified) | inactive | 
Cc1ccc(COC(=O)CN2C(=O)NC3(CCCC3)C2=O)cc1 | inactive | 
CC(=O)Nc1ccc(C(=O)/C=C/c2ccc[nH]2)cc1 | inactive | 
O=C(Cn1cc(C(=O)c2cccs2)c2ccccc21)NCc1cccs1 | inactive | 
c1ccc(-c2cc(-c3ccccc3)[nH]n2)cc1 | inactive | 
C=CCn1c(SCc2c(C)noc2C)nc2sc3c(c2c1=O)CCC(C)C3 (stereo unspecified) |  | -1.1% [at 5.75 µM] (inactive)
CCN(C(=O)CSc1ncnc2c1cnn2-c1ccccc1)C1CCS(=O)(=O)C1 (stereo unspecified) | inactive | 
COc1ccc(NS(=O)(=O)c2cc(NC(=O)/C=C/c3cc(OC)c(OC)c(OC)c3)ccc2N2CCCCC2)cc1 | 2.08 µM (active) | 
Cc1ccc(-n2c(SCC(=O)NCCC3=CCCCC3)nc3n[nH]c(C)c3c2=N)cc1Cl | inactive | 
COC(=O)c1cccc(N2C(=O)C3C4C=CC(CC4)C3C2=O)c1 (stereo unspecified) | inactive | 
CN(C)CCCN1C(=O)CSC1c1ccc([N+](=O)[O-])cc1 (stereo unspecified) | inactive | 
O=C(CSc1cccc[n+]1[O-])NCCCc1ccccc1 | inactive | 
COC(=O)c1ccc(CNC(=O)C2CCC(=O)N(Cc3ccccn3)C2)cc1 (stereo unspecified) | inactive | 
